The campaign covered roughly 71,000 compounds. About 310 (0.44%) were called active. Another 5% or so got no clear call; they are omitted. The call rests on the fitted dose curve; in most records, active means well fitted curve in either direction with a large enough effect; inconclusive means small, poorly fitted or top-dose-only effect, or another doubt; inactive means flat fitted curve, though single readings scatter. Many of the other results were omitted from the sample, so actives are more common in it than they were.
system: Hsp90 C-terminal peptide / TPR2A (Hop) interaction, human; assay: qHTS Assay for Disrupters of an Hsp90 Co-Chaperone Interaction; conditions: AlphaScreen TPR2A-His6 binding biotin-Hsp90 C-terminal peptide; series mostly up to 57 µM; activity change, negative = inhibition: at the top concentration
On the % scale 0 is the no-effect control and ±100 the full control effect; potency means the concentration at half of the fitted maximal effect.

| Compound | activity change, negative = inhibition | Potency |
| --- | --- | --- |
| CN1CCN(S(=O)(=O)c2ccc(NC(=O)C3CCCO3)cc2)CC1 (stereo not drawn) | -2.48% (inactive) |  |
| O=C(O)c1cccc(S(=O)(=O)NCCO)c1 | -3.23% [at 11 µM] (inactive) |  |
| CCCCC/C=C/C=C/C=O | 0.076% (inactive) |  |
| N#C/C(=C\c1ccc(O)c(O)c1)C(=O)NCc1ccccc1 | -10.1% (inactive) |  |
| COc1ccc(NC(=O)N2CC3(CCN(C(=O)c4cccn4C)CC3)C2)cc1 | -8.94% (inactive) |  |
| CCNc1ncc2ncc(=O)n(CCc3ccccc3)c2n1 | inactive |  |
| CC(C)NC(=O)N1CCCC2(CCN(C(=O)c3cccn3C)CC2)C1 | -1.72% (inactive) |  |
| CCCn1c(=O)c2[nH]c(-c3ccc(OCC(=O)NCCN)cc3)nc2n(CCC)c1=O | -19.8% (inactive) |  |
| CCC(C)(NC(=O)c1ccccn1)C(=O)NC1CCCCC1 (stereo not drawn) | -3.12% (inactive) |  |
| Cc1cccc2cc(C#N)c(N3CCCC3)nc12 |  | 31.6 µM [activator] (active) |
| Oc1c(C(c2ccccn2)N2CCOCC2)ccc2cccnc12 (stereo not drawn) |  | 2 µM (active) |
| O=C(Nc1cccc(F)c1)N1CCC2(CC1)CCN(S(=O)(=O)c1ccccc1)CC2 | 1.21% (inactive) |  |
| Brc1cc(Br)c(Oc2cc(Br)c(Br)cc2Br)cc1Br | 12.2% (inactive) |  |
| Cc1nc2cnc(Oc3cccc(Cl)c3)nc2n(C2CC2)c1=O | -1.71% (inactive) |  |
| O=C(Cl)c1ccc([N+](=O)[O-])cc1 | 0.785% (inactive) |  |
| CC(=O)CCS(=O)(=O)c1ccc(C)c(C)c1 | -3.12% (inactive) |  |
| c1ccc2c(Nc3ccncc3)nc(-c3ccoc3)nc2c1 | -15.2% (inactive) |  |
| ON=C1/C(=N\O)CC2(C/C1=N/O)OCCO2 |  | 12.6 µM (active) |
| COCCNc1ccnc(-c2cccc(NS(C)(=O)=O)c2)n1 | -3.91% (inactive) |  |
| O=c1c(CCc2ccccc2)nc2cncnc2n1C1CC1 | -2.81% (inactive) |  |
| O=C(Nc1cccc(F)c1)N1CC2(CCN(C(=O)c3csnn3)CC2)C1 | 1.12% (inactive) |  |
| O=C(O)[C@@H](O)Cc1ccccn1 | -2.31% [at 11 µM] (inactive) |  |
| CN(C)c1ccc(-c2nc(NCCN3CCOCC3)c3ccccc3n2)cc1 | -7.7% (inactive) |  |
| CCOc1c(OC)cc(C2C(C#N)=C(N)Oc3n[nH]c(-c4ccncc4)c32)cc1OC (stereo not drawn) | -6.32% (inactive) |  |
| CCOC(=O)c1nc(N)sc1C(=O)OCC | 0.817% (inactive) |  |
| COc1ccc(CN2C(=O)CN=C2Nc2ccc(C)cc2C)cc1 | -1.44% (inactive) |  |
| COc1ccccc1CNc1ncncc1-c1cccc(NS(C)(=O)=O)c1 | 5.26% (inactive) |  |
| Cc1ccc(S(=O)(=O)C(C#N)c2nc3ccccc3nc2N2CCCC2)cc1C (stereo not drawn) | -13.2% (inactive) |  |
